# According to PMC4336329 (PLoS ONE, 2015):
# Out of some 310,000 compounds screened, about 14,000 (4.5%) showed an effect of 50% or more. Effects have a minus sign here. Only a selection was taken, and strong results are over-represented in it overall.
# Molecular target: human ether-à-go-go-related gene (hERG) potassium channel (human, UniProt Q12809)
# Experiment: primary screen, population patch clamp on CHO cells stably expressing hERG; higher = less effect of the substance
# 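Also: peak tail current of the secondary pulse compared with the same well before compound.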
# Sequence of human ether-à-go-go-related gene (hERG) potassium channel (Q12809 whole entry, looked up): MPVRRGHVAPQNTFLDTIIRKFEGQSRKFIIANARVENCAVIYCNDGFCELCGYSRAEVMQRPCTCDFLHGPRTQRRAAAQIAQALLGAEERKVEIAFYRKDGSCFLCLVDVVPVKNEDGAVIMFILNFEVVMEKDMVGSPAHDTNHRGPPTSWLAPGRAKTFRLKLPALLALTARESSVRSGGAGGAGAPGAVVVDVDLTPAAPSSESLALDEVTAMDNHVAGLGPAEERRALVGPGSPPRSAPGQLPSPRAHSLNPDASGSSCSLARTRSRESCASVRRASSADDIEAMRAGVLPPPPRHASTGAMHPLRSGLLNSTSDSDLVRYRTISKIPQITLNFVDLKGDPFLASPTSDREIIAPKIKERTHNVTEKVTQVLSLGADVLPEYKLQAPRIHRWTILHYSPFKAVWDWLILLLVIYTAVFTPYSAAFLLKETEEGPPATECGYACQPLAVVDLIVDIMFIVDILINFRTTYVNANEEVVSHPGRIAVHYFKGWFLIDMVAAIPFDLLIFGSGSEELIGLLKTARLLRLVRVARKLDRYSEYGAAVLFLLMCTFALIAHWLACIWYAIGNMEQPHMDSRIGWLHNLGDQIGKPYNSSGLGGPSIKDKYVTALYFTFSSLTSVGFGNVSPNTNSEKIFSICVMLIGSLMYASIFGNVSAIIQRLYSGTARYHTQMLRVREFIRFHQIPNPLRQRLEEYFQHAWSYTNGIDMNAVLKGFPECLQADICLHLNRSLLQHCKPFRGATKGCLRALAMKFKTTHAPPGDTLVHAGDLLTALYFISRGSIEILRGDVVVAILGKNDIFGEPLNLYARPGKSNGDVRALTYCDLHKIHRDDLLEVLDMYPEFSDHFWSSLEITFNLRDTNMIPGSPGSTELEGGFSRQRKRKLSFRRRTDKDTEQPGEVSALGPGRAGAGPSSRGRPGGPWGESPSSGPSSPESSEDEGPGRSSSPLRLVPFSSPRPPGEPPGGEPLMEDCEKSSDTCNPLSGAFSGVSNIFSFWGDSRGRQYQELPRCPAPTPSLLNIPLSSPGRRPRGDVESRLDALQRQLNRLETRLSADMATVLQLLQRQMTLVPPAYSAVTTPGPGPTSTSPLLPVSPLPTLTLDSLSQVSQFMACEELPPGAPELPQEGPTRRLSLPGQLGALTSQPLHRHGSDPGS
row,Structure (SMILES),"hERG current change (%, negative = inhibition) at 10uM"
1,COc1ccc(N2CCN(C3CCCN(Cc4ccc(F)c(F)c4)C3)CC2)cc1 (centres unmarked),-64.6%
2,O=C(c1ccco1)N1CCN(C(=S)NC2CC3CCC2C3)CC1 (centres unmarked),-67.3%
3,CC1(C)CC(=O)C=C(Nc2ccc(OCC(F)(F)C(F)F)cc2)C1,-65.7%
4,COC(=O)c1ccc(NC(=O)c2ccc3nsnc3c2)cc1,4.15%
5,O=C(O)c1ccc(S(=O)(=O)c2ccc(Sc3ccc(C(=O)O)c(C(=O)O)c3)cc2)cc1,23.3%
6,O=C(CN1CCOCC1)N/N=C/c1ccc(-c2ccc(Br)cc2)o1,-67.1%
7,COc1ccc(CCC(=O)NCc2cn3ccccc3n2)cc1,-2.46%
8,Cc1ccc(-c2nc3cnccn3c2Nc2ccc3c(c2)OCO3)cc1,-25.7%
9,Cc1ccc(C)c(-c2ccc(=O)n(Cc3c(F)cccc3Cl)n2)c1,3.88%
10,Cc1ccc(S(=O)(=O)N2CCCC2CNC(=O)C(=O)NC2CCCC2)cc1 (centres unmarked),-40.3%
11,N#Cc1c(F)cccc1N1CCC(C#N)CC1,8.29%
12,CCOC(=O)N1CCN(C(=O)CN(c2cccc(OC)c2)S(C)(=O)=O)CC1,-5.17%
13,Cc1ccc(OCC(O)CNC2CCCC2)c(C)c1.Cl (centres unmarked),7.48%
14,Cc1nnc2ccc(N3CCN(c4ccccn4)CC3)nn12,-57%
15,COc1ccc(N2CCN(C(=O)CCc3ccccc3)CC2)cc1,-9.27%
16,CCN1C(=NCCOC)N[C@@H](c2cccs2)C(C(=O)OC)=C1C,-5.96%
17,COC(=O)c1ccc(N)cc1O,22%
18,COc1ccccc1NC(=O)COC(=O)[C@@H]1CCCN1C(=O)c1cccs1,-40.6%
19,CCOc1ccccc1Nc1nc(N)nc(CN(C)C2CCCCC2)n1,-76.1%
20,COc1ccc2c(=O)cc(-c3cccnc3)oc2c1OC,8.9%
21,CC(=O)Nc1ccc(S(=O)(=O)NC2=NCN(C)CN2)cc1,2.76%
22,CC1=C(C(=O)OCc2ccccc2)C(c2ccccc2Cl)NC(=O)N1CCCCCC(=O)O (centres unmarked),-12.4%

row,Structure (SMILES),"hERG current change (%, negative = inhibition) at 10uM"
1,O=C(c1ccncc1)N1CCN(S(=O)(=O)c2ccccc2Br)CC1,4.86%
2,COc1ccccc1NC(=O)Cc1coc2cc(C)ccc12,-13.1%
3,COc1cc(C(=O)O/N=C(\N)Cc2ccc([N+](=O)[O-])cc2)cc(OC)c1OC,-68.9%
4,O=C(COc1ccc([N+](=O)[O-])cc1)NCCc1nc2ccccc2[nH]1,-56.7%
5,O=C(COC(=O)CCc1nc2ccccc2n1-c1ccccc1)Nc1ccc(N2CCCCC2)cc1,2.85%
6,CN1CCN(CCOc2ccc(-c3ccccc3)cc2)CC1.Cl,-56.3%
7,CC(=NCCN1CCN(C(=S)Nc2ccccc2)CC1)C1=C(O)CC(C)(C)CC1=O,-15.3%
8,COC(=O)Cn1cc(C(=O)C2CC2)c2ccccc21,2.2%
9,CSCC(=O)N1CCCC(CO)(CCCc2ccccc2)C1 (centres unmarked),-4.78%
10,COc1cc(C#N)ccc1OCC(=O)Nc1ccc(C)c(S(=O)(=O)N2CCOCC2)c1,-36.1%
11,COc1ccc(-c2oc3ncnc(NCCCO)c3c2-c2ccc(OC)cc2)cc1,4.27%
12,O=C(NCCN1CCOCC1)c1c(O)nc2ccccn2c1=O,10.9%
13,O=C(COC(=O)c1cccc(-n2cnnn2)c1)c1ccc(F)cc1,-0.561%
14,O=C(NC1CCCCC1)C(c1ccc(F)cc1)N(C(=O)c1csnn1)C1CCCC1 (centres unmarked),-7.88%
15,NNc1nnnc2c1sc1nc(N3CCOCC3)c3c(c12)CCCC3,5.3%
16,O=C(CCCOc1ccc(Cl)cc1)Nc1cccc(C(=O)O)c1,13%
17,C/C(=N\N=c1/sc2ccccc2n1C)c1ccc(N2CCOCC2)cc1,18.9%
18,Cc1ccc(NC(=O)NCC2CCN(Cc3cccc(Cl)c3)CC2)cc1Cl,-19.7%
19,CC1CC(C)CN(C(=O)/C(=C\c2ccccc2)c2ccccc2)C1 (centres unmarked),-27.4%
20,Cc1ccc(CN2CCN(Cc3ccncc3)CC2CCO)o1 (centres unmarked),-8.3%
21,COc1ccc(C2SCC(=O)Nc3c2c(C)nn3-c2ccccc2)cc1 (centres unmarked),-7.35%
22,CC1(C)CCCC(C)(C)N1CC(O)COCCOc1ccc(Br)cc1.Cl (centres unmarked),-67.5%

row,Structure (SMILES),"hERG current change (%, negative = inhibition) at 10uM"
1,Cc1ccc(NC(=O)CN(C)Cc2cc(=O)n3ccsc3n2)cc1,-7.66%
2,CCOc1cc(C)c(S(=O)(=O)Nc2ccc3cn[nH]c3c2)cc1C,25.2%
3,Cc1ccccc1SCC(=O)Nc1cc(C(F)(F)F)ccc1N1CCOCC1,-1.77%
4,CCN(CC)C(=S)SCC(=O)Nc1ccc(S(N)(=O)=O)cc1,3.17%
5,CSc1ccccc1C(=O)N1CCC2(CC1)CC(=O)c1ccccc1O2,-61%
6,COc1ccc(S(=O)(=O)NCC2CCCN(Cc3ccccc3Cl)C2)cc1 (centres unmarked),-37.9%
7,COc1ccc(CN(C(=O)c2ccc(CN3CCOCC3)o2)C(C(=O)NCC2CCCO2)c2ccc(F)cc2)cc1 (centres unmarked),-4.38%
8,CC(C)n1cc(CN2CCC(n3nccc3NC(=O)Cc3ccccc3)CC2)cn1,7.82%
9,CC(=O)c1ccc2c(c1)C1C=CCC1C(c1ccncc1)N2 (centres unmarked),-21%
10,Br.N=c1n(CC(=O)c2cccs2)c2ccccc2n1Cc1ccccc1,-48%
11,Nc1c2c(nc3ccn(-c4ccccc4)c(=O)c13)CCCCC2,-58.8%
12,Cc1ccc(NC(=O)c2ccc3c(=O)n4c(nc3c2)CCCCC4)cc1F,-24.6%
13,O=C1CCN(Cc2ccccc2)CCN1[C@H](CSc1ccccc1)c1ccccc1,-44.7%
14,Cc1ccc(-n2nnnc2SCC(=O)N2CCN(C(=O)c3ccco3)CC2)c(C)c1,-76%
15,COC(=O)c1cccc(NS(=O)(=O)c2ccc(OC)cc2)c1C,-1.48%
16,CN1CCN(C(=O)OC2c3nccnc3C(=O)N2c2ccc(Cl)cn2)CC1 (centres unmarked),13.9%
17,COc1cc(CC(=O)OCC(=O)Nc2ncc(Cl)cc2Cl)cc(OC)c1OC,7.58%
18,CCOC(=O)c1c(C)[nH]c(C)c1C(=O)CSc1ncccn1,-2.23%
19,CCOc1ccc2c(c1)ncn2Cc1ccccc1,8.33%
20,CCOC(=O)C1(Cc2ccccc2)CCN(Cc2cccn2-c2nccs2)CC1,-82%
21,CCc1ccccc1NC(=O)C1CCCN1S(=O)(=O)c1ccc2c(c1)n(C)c(=O)c(=O)n2C (centres unmarked),-3.91%
22,C=C(C)c1cccc(C(C)(C)NC(=O)N2CCN(CC(N)=O)CC2)c1,11.3%

row,Structure (SMILES),"hERG current change (%, negative = inhibition) at 10uM"
1,Cc1ccc(C(=O)N2CCN(c3cc4c(cc3[N+](=O)[O-])n(C)c(=O)n4C)CC2)cc1,-66.6%
2,CC1(C)N=C(c2ccccc2)[C@@H]2C(c3ccc([N+](=O)[O-])cc3)N21 (some centres unmarked),-31.6%
3,CC1CC1C(=O)OCC(=O)NC(=O)c1ccccc1 (centres unmarked),6.93%
4,CCCc1[nH]nc2c1C(c1ccsc1)C(C#N)=C(N)O2 (centres unmarked),-7.53%
5,COC(=O)c1sccc1NC(=O)CC1C(=O)NCCN1C(=O)c1ccc(N(C)C)cc1 (centres unmarked),7.57%
6,COCC(=O)Nc1ccc(F)cc1,18.6%
7,Cc1oc(-c2ccccc2F)nc1CN1CCC(C(=O)NCCC2=CCCCC2)CC1,-71.8%
8,Cc1c(CC(=O)NCC(=O)NCC(=O)O)c(=O)oc2cc3c(cc12)CCC(C)(C)O3,12.5%
9,CCc1ccc(NC(=O)COc2coc(CN3CCN(c4ccccc4)CC3)cc2=O)cc1,12.3%
10,CC(=O)N1CCN(c2nnc(-c3ccccc3)c3ccccc23)CC1,3.22%
11,Cc1ccc(C(=O)NCCC(=O)NCc2ccco2)cc1,9.59%
12,CCCCCc1ccc(OCCCC[n+]2ccccc2)c(CCCCC)c1.[Cl-],-66.4%
13,CCn1c2ccccc2c2cc(CN3CCN(S(=O)(=O)CC)CC3)ccc21.O=C(O)C(=O)O,-13.4%
14,Cc1cccn2c(=O)nc(SCC(=O)NCc3ccc4c(c3)OCO4)nc12,-27.1%
15,CCOc1ccc(S(=O)(=O)NCCC(=O)OCC(=O)Nc2cc(C)on2)cc1,-44.1%
16,Br.CCCN(CCC)[C@@H]1CCc2cccc(O)c2C1,-34.4%
17,Cc1ccc(NC(=O)c2ccc3nccnc3c2)c(C)c1,-2.58%
18,Fc1ccc(/C=N/Nc2cc(N3CCOCC3)ncn2)cc1,15.4%
19,O=C(COc1ccccc1[N+](=O)[O-])N1CCC(Cc2ccccc2)CC1,-16.1%
20,Cc1ccc(SCc2cn3c(C)cc(C)nc3n2)cc1,-67.1%
